# Assay results reported in article PMC7819943, “Rice protein-binding microarrays: a tool to detect cis-acting elements near promoter regions in rice”.
# Whole data set: some 68,000 sequences, median “fluorescence intensity (a.u.)” near 9,100, cut for the highest 2% near 16,000. Many of the other results were omitted from the sample, so the highest values are more common in it than they were.
# Biological target: OsWRKY34 (Oryza sativa, UniProt Q0JBA9 1-250)
# Experiment: protein-binding microarray (RPBM); PBS, 2% BSA, 51.3 ng/ul salmon testes DNA, 50 uM zinc acetate, 200 nM TF, 25 C, 1 h; high values mean tight binding
# Conditions: protein: recombinant; tags: N-terminal polyhistidine and DsRed monomer fusion (pET32a); label: CyDye5-dUTP incorporated in the synthesized complementary strand; 3' TTTTT single-stranded linker to array surface; dsDNA, one strand shown
# Procedure, shortened: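 The binding signal is fluorescence intensity per array feature (arbitrary units). Readings came from an Axon 4000B scanner after a washed, 2% BSA-blocked, double-stranded custom Agilent array had been incubated for 1 h at 25 °C with 200 nM protein and 50 µM zinc acetate. The protein was a Ni–NTA-purified transcription factor fused N-terminally to polyhistidine and DsRed, expressed in E. coli BL21-CodonPlus.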
# OsWRKY34, sequence (Q0JBA9 entry or part of it): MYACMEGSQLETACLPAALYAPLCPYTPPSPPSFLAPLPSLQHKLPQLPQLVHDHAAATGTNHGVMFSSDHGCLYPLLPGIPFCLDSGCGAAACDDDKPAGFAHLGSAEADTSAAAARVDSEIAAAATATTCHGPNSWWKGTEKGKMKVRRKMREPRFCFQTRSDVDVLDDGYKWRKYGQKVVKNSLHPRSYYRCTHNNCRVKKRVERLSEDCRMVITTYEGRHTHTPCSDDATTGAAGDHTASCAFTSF
row,Sequence,binding signal
1,CGGGGAGGAGGGAGGAATAAATACGTCCTAGTCGATCAGCCGGAGTCACCTAGTGCAG,8150 fluorescence intensity (a.u.)
2,CGCCGCCTTTGCCACTATCGCTCCCTCCTCCAGCCGGATCCGGAGTCACCTAGTGCAG,10600 fluorescence intensity (a.u.)
3,GTGCTGGAGGGAGGGAACGGGGAACGTGGCAACTGACACGCGGAGTCACCTAGTGCAG,9030 fluorescence intensity (a.u.)
4,CTTGTCTCTCTTTCTCTTTCTCTCTCTCTCACCTGTTATTCGGAGTCACCTAGTGCAG,9740 fluorescence intensity (a.u.)
5,CTTCTGCTGCTTCTCTCTCTCTCTCTGTGTCTAGTCTACCCGGAGTCACCTAGTGCAG,9420 fluorescence intensity (a.u.)
6,AGGCAGGGTGGGTGGGTGGTGGGCTTGCTCGCTCCGCGTCCGGAGTCACCTAGTGCAG,19700 fluorescence intensity (a.u.)
7,AGGAGCCAGACTTAGTTGGTGTAAGCCATTTACTAGTTGACGGAGTCACCTAGTGCAG,22800 fluorescence intensity (a.u.)
8,GACACCGTTGACTTTTTAAGTACGTGTTTGACCATTCGTCCGGAGTCACCTAGTGCAG,43700 fluorescence intensity (a.u.)
9,GGCCGAGCAGGTCTCCCGCGCCTTCGACATCCCTCTGCCACGGAGTCACCTAGTGCAG,8600 fluorescence intensity (a.u.)
10,GCAGCTCTACTGTTTTCCGCTTCCATCTTCTTCCTTTCTTCGGAGTCACCTAGTGCAG,16700 fluorescence intensity (a.u.)
11,AGAGTTCTTATCCTAGTTTTTCCAACTCACTTATCTCGTTCGGAGTCACCTAGTGCAG,10900 fluorescence intensity (a.u.)
12,TTCACCCACGTTTCTGCCCAACCCTCTCACCCTAGCTTAGCGGAGTCACCTAGTGCAG,10800 fluorescence intensity (a.u.)
13,GCTGACATAATTGCTTGTTGGGATTCTTGGGAGGAAATGGCGGAGTCACCTAGTGCAG,8330 fluorescence intensity (a.u.)
14,TGTTTTTGCTTCTCTTCCTTTTGCTGGAGCTTATTGGTTTCGGAGTCACCTAGTGCAG,10100 fluorescence intensity (a.u.)
15,TTTAGCACGTATTTGACCGTTCGTCTTATTCAAAAACTTTCGGAGTCACCTAGTGCAG,8790 fluorescence intensity (a.u.)
16,TACTGTCTGTCAACACACTTCATGATTTCTCATCAAATATCGGAGTCACCTAGTGCAG,10400 fluorescence intensity (a.u.)
17,TTCTCCGTGTTAATATCACTTACGTCAAGGACCTATTTGTCGGAGTCACCTAGTGCAG,8750 fluorescence intensity (a.u.)
18,GTCTTTTCTTCAAGGTTATCTTTTTTGTCCCTTTTTTATTCGGAGTCACCTAGTGCAG,15200 fluorescence intensity (a.u.)
19,GAGTGCCATTGAATCCTTCTGTTGCGTTGACCACCAAATGCGGAGTCACCTAGTGCAG,16500 fluorescence intensity (a.u.)
20,ATTTATAGAGGTTGGGTGTGCATGTGTGGTGAGCATATTTCGGAGTCACCTAGTGCAG,8820 fluorescence intensity (a.u.)
21,AGCCATCCGGCCGCGGCCCGTCACAGGTAACTAGTCATTTCGGAGTCACCTAGTGCAG,9260 fluorescence intensity (a.u.)
22,TCTCTCTGTGTGTGTTTGTGTCATATATGAGTTTGTGGGTCGGAGTCACCTAGTGCAG,9570 fluorescence intensity (a.u.)
23,CAGTGTATATTTCAGTGTATATTTGGTAGATTTGGTAGTACGGAGTCACCTAGTGCAG,8310 fluorescence intensity (a.u.)

row,Sequence,binding signal
1,CCAATTTCTCTCTCCACATCTCTCTGTGTTTCTTTTATTTCGGAGTCACCTAGTGCAG,9680 fluorescence intensity (a.u.)
2,TTTTCTTTCCTTTATTATTTTCTTTATCCTTTTTTTCTCCCGGAGTCACCTAGTGCAG,9250 fluorescence intensity (a.u.)
3,AACCTCTCATTTAATAAGATTCATCACAGTCTTTTTTTTTCGGAGTCACCTAGTGCAG,9990 fluorescence intensity (a.u.)
4,GGAGAGTAGCAGTGTGGTTGATGATGGTGTTCTTGCTACTCGGAGTCACCTAGTGCAG,9890 fluorescence intensity (a.u.)
5,GTAATTAACCAGAATTCAGGTTTTGTCAGTGCCACCATCACGGAGTCACCTAGTGCAG,9850 fluorescence intensity (a.u.)
6,ACCACCACCCTGATGGATCTTGGCTCTAGCTCCTGGTTTTCGGAGTCACCTAGTGCAG,8110 fluorescence intensity (a.u.)
7,TTGTGAGTGTGTATGTGTTTATGGTGTGTAATTTTTTTTACGGAGTCACCTAGTGCAG,9320 fluorescence intensity (a.u.)
8,AATTTCTGCTGCCATTTTCTATGTTCTTTAGTCTAAGTTTCGGAGTCACCTAGTGCAG,14700 fluorescence intensity (a.u.)
9,ATATCGAAATTGATGCTTGACCAGTCAACACTACTTAATCCGGAGTCACCTAGTGCAG,9070 fluorescence intensity (a.u.)
10,ACACTCTGCTGCATCTCTTATCCCTTCATCTCGGTCTTAACGGAGTCACCTAGTGCAG,16600 fluorescence intensity (a.u.)
11,GTGATTGGATGGGTAGTGGAGACAGGTGGGAAAAATGAATCGGAGTCACCTAGTGCAG,8510 fluorescence intensity (a.u.)
12,TTTGTTTCTTGTTCTAGAGGGTTTCCTAAGGTGTTTAGGACGGAGTCACCTAGTGCAG,9940 fluorescence intensity (a.u.)
13,ATGCTTGCCTTCTTCTTATTCTCCTTCCCTATGGTCTTCTCGGAGTCACCTAGTGCAG,8770 fluorescence intensity (a.u.)
14,TCTTCTCACTCTAATCAAATCTCTCTCTCTCTCTCTCTCTCGGAGTCACCTAGTGCAG,8280 fluorescence intensity (a.u.)
15,AAGTTTTCGCGTCCAACTTTCATCGTTCGTCTTATTTGAACGGAGTCACCTAGTGCAG,10600 fluorescence intensity (a.u.)
16,AGCTGGCGGCTGGCGGGTGGTGGTGGTGGCTGGCGGCGGGCGGAGTCACCTAGTGCAG,13900 fluorescence intensity (a.u.)
17,TCGTTGACTTTCTTGCCGTCTCGCCGCCGCCGCCGCCATGCGGAGTCACCTAGTGCAG,23600 fluorescence intensity (a.u.)
18,CCACTCACTCTGTGTTTCACTTGCTGCCTTTCAGTTGCAACGGAGTCACCTAGTGCAG,8820 fluorescence intensity (a.u.)
19,CAATCTCTCTCTCTCTCTCTCTCGCTGCTGCTGCTCCTTCCGGAGTCACCTAGTGCAG,9770 fluorescence intensity (a.u.)
20,GCGGTGCAGGGCGGTGGCGGCGGCGGGTGGGGCGGTGGCGCGGAGTCACCTAGTGCAG,20900 fluorescence intensity (a.u.)
21,ATTATATTTTAGGTCGCATTTTGATTCTTTTCATGTAATCCGGAGTCACCTAGTGCAG,8660 fluorescence intensity (a.u.)
22,GTTGACTTTTTTAAACATGTTGGACCGTTCGTCTTATTCACGGAGTCACCTAGTGCAG,9150 fluorescence intensity (a.u.)
